# Experimental data: the supplement of paper PMC7695840
# Columns and labels:
# [1] = test system: Staphylococcus aureus MW2 delta-mecA (mecA-); experiment: normalized GFP fluorescence (growth of mecA- strain) (fraction of control range); higher = more growth of mecA- strain; details: compound concentration: 150 uM; cefoxitin: subinhibitory; fluorescent label: GFP
# Outline: (§1)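 Pre-induced S. aureus MW2 mecA+ (DsRed) and ΔmecA (GFP) cells were mixed 1:1 in LB with a daily-set subinhibitory cefoxitin dose. They were dispensed at 5 µL/well onto 150 μM compound (1.5% DMSO) in 1536-well plates, single replicate. Growth was 20 h at 37 °C, 90% humidity, unshaken, and DsRed (540/590) and GFP (485/520) were then read. Each channel was scaled per plate between the medians of the single-strain controls. Plates with high No Treatment ratios and rows with DsRed/GFP >10 were excluded.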
# [2] = test system: Staphylococcus aureus MW2 (mecA+); experiment: normalized DsRed fluorescence (growth of mecA+ strain) (fraction of control range); higher = more growth of mecA+ strain; details: compound concentration: 150 uM; cefoxitin: subinhibitory; fluorescent label: DsRed
# Outline: as §1
SMILES,normalized GFP fluorescence [1],normalized DsRed fluorescence [2]
Nc1ccn([C@@H]2CS[C@H](CO)O2)c(=O)n1,0.367,0.767
CC[N+](C)(C)Cc1ccccc1Br,0.178,0.523
CC(C)(O)c1ccccc1CC[C@@H](SCC1(CC(=O)O)CC1)c1cccc(/C=C/c2ccc3ccc(Cl)cc3n2)c1,-0.0136,0.632
Cc1c(O)c(=O)ccn1C [Deferiprone],0.292,0.96
Clc1cccc(Cl)c1NC1=NCCN1,0.205,0.663
CC(=O)N[C@@H](CS)C(=O)O,0.328,0.653
CN1CCC(=C2c3ccccc3C=Cc3ccccc32)CC1,0.0037,1.31
O=P(O)(O)C(O)(Cn1ccnc1)P(=O)(O)O [Zoledronic Acid (Zoledronate)],0.313,0.685
COC(=O)C1=C(C)NC(C)=C(C(=O)OC(C)C)C1c1cccc2nonc12 (centres undefined),0.00618,1.51
CC(C)Oc1ccc2c(=O)c(-c3ccccc3)coc2c1 [Ipriflavone],0.362,0.57
NS(=O)(=O)c1cc2c(cc1Cl)NC(C1CC3C=CC1C3)NS2(=O)=O (centres undefined),0.463,0.69
CC(C)(C)NC(=O)[C@H]1CC[C@H]2[C@@H]3CC[C@H]4NC(=O)C=C[C@]4(C)[C@H]3CC[C@]12C,0.27,0.691
Nc1nc(=O)c2nc(CNc3ccc(C(=O)N[C@@H](CCC(=O)O)C(=O)O)cc3)cnc2[nH]1,0.21,0.831
CC(C)C(=O)Nc1ccc([N+](=O)[O-])c(C(F)(F)F)c1,0.121,1.4
NNC(=O)c1ccncc1,0.19,1.03
O=C1C(O)=C([C@H]2CC[C@H](c3ccc(Cl)cc3)CC2)C(=O)c2ccccc21 [Atovaquone (Atavaquone)],0.714,0.498
NC12CC3CC(CC(C3)C1)C2,0.453,0.794
